Data on six molecules can be found in PubChem BioAssay (Tox21).

A short description of experiment [1]: Human pregnane X receptor (PXR) small molecule agonists, qHTS cell viability counter screen (AID 1346977). Also: nearly all actives have a fitted effect of over 50% in size. The procedure, abridged:
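HepG2 cells stably carrying the PXR-Luc reporter are cultured with 5% charcoal-stripped FBS and treated with compounds for 24hr. CellTiter-Fluor is added at 23hr and fluorescence is read after 1hr.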
In general terms: qHTS replaces the single test concentration by a dilution series.

A short description of experiment [2]: Caspase-3/7 induction in HepG2 cells by small molecules, qHTS assay (AID 1346978). Also: nearly all actives have a fitted effect of over 15% in size. The procedure, abridged: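 Caspase-3/7 induction was measured by Caspase-Glo 3/7 luminescence (30 min, room temperature) after a 17 hr compound exposure of wild-type HepG2 cells seeded at 2,000 per well and pre-incubated 5 hr.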
Experiment [3] is described as follows: Caspase-3/7 induction in CHO-K1 cells by small molecules, qHTS assay (AID 1346980). Also: nearly all actives have a fitted effect of over 15% in size. The procedure, abridged: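 Luminescent Caspase-Glo 3/7 read (30min, room temperature) quantified apoptosis induction. Cells were wild-type CHO-K1, treated with compound for 17hr at 37 C and 5% CO2.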
Experiment [4] can be described thus: Caspase-3/7 induction in HepG2 cells by small molecules, qHTS cell viability counter screen (AID 1346981). Also: series mostly up to about 92 µM; nearly all actives have a fitted effect of over 30% in size. Summed up: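 Fluorescence read-out of live-cell protease activity (CellTiter-Fluor) after 1 hr with reagent. This was measured in the same wells as the caspase-3/7 luminescence, on HepG2 cells exposed to DMSO-dissolved compounds for 16 hr at 37 C.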
Experiment [5] concerns the target Nuclear receptor subfamily 1 group I member 2 (Homo sapiens) (UniProt O75469). Briefly: Human pregnane X receptor (PXR) small molecule agonists, qHTS assay (AID 1346982). Also: nearly all actives have a fitted effect of over 35% in size. Also: potency is read from the fitted curve at half-maximal effect. Summed up: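 HepG2 PXR-Luc reporter line, 5% charcoal-stripped FBS; 5 hr pre-incubation, compound (DMSO) 24 hr at 37 C/5% CO2; ONE-Glo 30 min RT; luminescence read-out.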
For experiment [6], the target named is Acetylcholinesterase (Homo sapiens) (UniProt P22303). Nature of the experiment: Acetylcholinesterase (AChE) small molecule antagonists: colormetric cell-based qHTS assay (AID 1347395; calls by dose curve; also: nearly all actives have a fitted effect of over 30% in size). The procedure, abridged: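 Quantitative HTS in attached SH-SY5Y cells: 30 min compound exposure, then 90 min with acetylthiocholine and DTNB at 37 C; colour from thiocholine reports AChE activity.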

For experiment [7] the target is unchanged. Nature of the experiment: Acetylcholinesterase (AChE) small molecule antagonists: enzyme-based qHTS assay (AID 1347397; calls by dose curve; also: nearly all actives have a fitted effect of over 55% in size; also: potency is read from the fitted curve at half-maximal effect). As to conditions: Potency: AChE enzyme activity inhibition. Summed up:
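Colorimetric DTNB readout of acetylthiocholine hydrolysis, 10 min at room temperature, after 30 min room-temperature exposure of 50 mU/mL recombinant human enzyme to compound; DMSO vehicle control.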

For experiment [8] the target is unchanged. Briefly: Acetylcholinesterase (AChE) small molecule antagonists: fluorescence cell-based qHTS assay (AID 1347398; calls by dose curve; also: nearly all actives have a fitted effect of over 50% in size). As to conditions: Potency: AChE activity. Summed up:
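Cellular AChE activity read as thiocholine from acetylthiocholine hydrolysis, detected by Thiolite Green fluorescence at 490/520 nm after 40 min at room temperature. Compounds were pre-incubated 30 min at 37 C on adherent SH-SY5Y cells.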

Experiment [9] shares this target. Nature of the experiment: Acetylcholinesterase (AChE) small molecule antagonists: enzyme-based qHTS assay with human liver microsomes (AID 1347399; calls by dose curve; also: nearly all actives have a fitted effect of over 60% in size). As to conditions: Potency: qHTS inhibition. The procedure, abridged:
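Recombinant human AChE (50 mU/mL in the enzyme mix) and human liver microsomes (0.25 mg/mL final) were preincubated with compound and NADPH (0.25 mg/mL final) for 30 min at 37 C. Acetylthiocholine/DTNB was then added; thiocholine was read colorimetrically after 10 min at room temperature.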

In experiment [10] the target is Cytochrome P450 2C19 (Homo sapiens) (UniProt P33261). Briefly: Cytochrome P450 Family 2 Subfamily C Member 19 (CYP2C19) small molecule antagonists: luciferase reporter qHTS assay (AID 1671197). Also: nearly all actives have a fitted effect of over 65% in size. Also: potency is read from the fitted curve at half-maximal effect. The procedure, abridged: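 P450-Glo CYP2C19 system: enzyme-substrate mix with compound 10 min at room temperature, then NADPH regeneration solution, 1 h at 37C. Proluciferin-to-luciferin conversion detected by luminescence after 20 min with detection reagent; ketoconazole as positive control.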
Background: In a reporter assay the amount or activity of a reporter protein is the signal.

For experiment [11], the target named is Cytochrome P450 2C9 (Homo sapiens) (UniProt P11712). Briefly: Cytochrome P450 Family 2 Subfamily C Member 9 (CYP2C9) small molecule antagonists: luciferase reporter qHTS assay (AID 1671198). Also: nearly all actives have a fitted effect of over 50% in size. Also: potency is read from the fitted curve at half-maximal effect. Summed up: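 Enzyme-substrate mix preincubated with compound 10 min at room temperature; reaction started with NADPH regeneration solution, 1 h 37C. Luminescent luciferin product read after 20 min detection reagent.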

The target in experiment [12] is Cytochrome P450 1A2 (Homo sapiens) (UniProt P05177). Briefly: Cytochrome P450 Family 1 Subfamily A Member 2 (CYP1A2) small molecule antagonists: luciferase reporter qHTS assay (AID 1671199). Also: nearly all actives have a fitted effect of over 50% in size. Also: potency is read from the fitted curve at half-maximal effect. Summed up: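 Luminescence readout (relative luminescence units) after luciferin detection reagent, 20 min RT. Preceded by 1 h room-temperature CYP1A2 reaction with NADPH regeneration solution following 10 min compound preincubation with enzyme and proluciferin substrate. Furafylline positive control.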

The target of experiment [13] is Voltage-gated inwardly rectifying potassium channel KCNH2 (Homo sapiens) (UniProt Q12809). Briefly: Human Ether-a-go-go-Related Gene (hERG) channel small molecule antagonists: fluorescence cell-based qHTS assay (AID 1671200). The procedure, abridged:
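First, 1000 cells per well are seeded and cultured overnight at 37 C. Next, FluxOR II dye is loaded for 1 h at room temperature, protected from light. After 10 more minutes, stimulus is added and fluorescence is read.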
Background: The hERG channel carries a current that helps repolarise heart muscle cells.

Experiment [14] concerns the target Cytochrome P450 3A4 (Homo sapiens) (UniProt P08684). Nature of the experiment: Cytochrome P450 Family 3 Subfamily A Member 4 (CYP3A4) small molecule antagonists: luciferase reporter qHTS assay (AID 1671201). The procedure, abridged: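 Enzyme and proluciferin substrate are mixed with test chemicals for 10 min, then NADPH regeneration system drives turnover for 1 h at room temperature. A detection reagent halts the reaction; luminescence after 20 min gives relative activity.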

The target of experiment [15] is Nuclear receptor subfamily 1 group I member 2 (Rattus norvegicus) (UniProt Q9R1A7). Briefly: Rat pregnane X receptor (rPXR) activation by small molecules, qHTS assay (AID 1346983). Also: nearly all actives have a fitted effect of over 20% in size. As to conditions: rPXR luciferase reporter cells, One-Glo luminescence, 24 h; stronger effect = higher value. The procedure, abridged: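 Luminescent readout (One-Glo luciferase, 30 min room temperature) followed 24 hr compound treatment at 37 C of rPXR cells plated 2,000 per well and preincubated 5hr; qHTS format with compounds delivered in DMSO.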

Experiment [16] has as its target Nuclear receptor subfamily 1 group I member 2 (Homo sapiens) (UniProt O75469). Briefly: CYP3A4 induction through human pregnane X receptor (PXR) by small molecules, qHTS assay (AID 1346984). Also: nearly all actives have a fitted effect of over 40% in size. Summed up: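 HepG2-derived DPX-2 line carrying PXR plus a CYP3A4-promoter luciferase reporter; cells plated 5 hr, compound-exposed 24 hr at 37C. CYP3A4 activity probed with 3uM (final) Luciferin-IPA for 3hr, then luciferase read after One-Glo.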

Experiment [17] has the same target. Briefly: Human pregnane X receptor (PXR) activation by small molecules, qHTS assay (AID 1346985). Also: nearly all actives have a fitted effect of over 40% in size. The procedure, abridged: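 DPX-2 cells (HepG2 co-transfected with a PXR response element and a CYP3A4-promoter luciferase construct) were seeded at 2,000 per well, rested 5 hr at 37C, then exposed to DMSO-dissolved compounds for 24 hr. Activation was read as luciferase luminescence.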

Experiment [18] addresses Cytochrome P450 2D6 (Homo sapiens) (UniProt P10635). Briefly: Cytochrome P450 Family 2 Subfamily D Member 6 (CYP2D6) small molecule antagonists: luciferase reporter qHTS assay (AID 1671196). Also: nearly all actives have a fitted effect of over 50% in size. Also: potency is read from the fitted curve at half-maximal effect. Summed up:
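Luminogenic proluciferin substrate, CYP2D6 enzyme; 10 min RT preincubation with compound, NADPH regeneration system added, 1 h RT. Stop/detection reagent, 20 min RT, luminescence read (RLU). Signal proportional to CYP activity.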

Several values for one entry are separate records, joined by “and”; a condition that tells them apart may be missing. Identical values can stand only once. Records with an inconclusive call do not appear. Some structures have more than one record in an assay (separate samples or runs), and their calls can disagree. Activity calls are given as the source filed them. Unless noted, calls follow the shape of the dose curve; as a rule, active = well fitted curve in the direction sought with a large enough effect in the repeat runs; inconclusive = weak or mixed curves; inactive = no such curve, though single readings can be large; an effect the other way counts as inactive or inconclusive.
% is scaled to controls: 0 for no effect and ±100 for the full control effect.

Cytochrome P450 2C19 (Homo sapiens), sequence (P33261 whole entry, looked up): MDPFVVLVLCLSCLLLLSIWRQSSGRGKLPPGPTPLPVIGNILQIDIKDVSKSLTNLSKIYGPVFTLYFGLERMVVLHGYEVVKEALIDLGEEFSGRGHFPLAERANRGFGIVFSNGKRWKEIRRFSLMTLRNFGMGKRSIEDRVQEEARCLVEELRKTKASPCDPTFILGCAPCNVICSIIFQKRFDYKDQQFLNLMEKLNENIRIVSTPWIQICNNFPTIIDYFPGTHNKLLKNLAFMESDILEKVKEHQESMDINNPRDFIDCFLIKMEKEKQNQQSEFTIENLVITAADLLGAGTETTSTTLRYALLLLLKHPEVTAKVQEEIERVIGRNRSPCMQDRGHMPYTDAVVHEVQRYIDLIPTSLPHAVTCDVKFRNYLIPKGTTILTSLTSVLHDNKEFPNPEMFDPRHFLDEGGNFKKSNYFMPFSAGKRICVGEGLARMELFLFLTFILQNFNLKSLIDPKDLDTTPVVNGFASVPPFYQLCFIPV
Voltage-gated inwardly rectifying potassium channel KCNH2 (Homo sapiens), sequence (Q12809 whole entry, looked up): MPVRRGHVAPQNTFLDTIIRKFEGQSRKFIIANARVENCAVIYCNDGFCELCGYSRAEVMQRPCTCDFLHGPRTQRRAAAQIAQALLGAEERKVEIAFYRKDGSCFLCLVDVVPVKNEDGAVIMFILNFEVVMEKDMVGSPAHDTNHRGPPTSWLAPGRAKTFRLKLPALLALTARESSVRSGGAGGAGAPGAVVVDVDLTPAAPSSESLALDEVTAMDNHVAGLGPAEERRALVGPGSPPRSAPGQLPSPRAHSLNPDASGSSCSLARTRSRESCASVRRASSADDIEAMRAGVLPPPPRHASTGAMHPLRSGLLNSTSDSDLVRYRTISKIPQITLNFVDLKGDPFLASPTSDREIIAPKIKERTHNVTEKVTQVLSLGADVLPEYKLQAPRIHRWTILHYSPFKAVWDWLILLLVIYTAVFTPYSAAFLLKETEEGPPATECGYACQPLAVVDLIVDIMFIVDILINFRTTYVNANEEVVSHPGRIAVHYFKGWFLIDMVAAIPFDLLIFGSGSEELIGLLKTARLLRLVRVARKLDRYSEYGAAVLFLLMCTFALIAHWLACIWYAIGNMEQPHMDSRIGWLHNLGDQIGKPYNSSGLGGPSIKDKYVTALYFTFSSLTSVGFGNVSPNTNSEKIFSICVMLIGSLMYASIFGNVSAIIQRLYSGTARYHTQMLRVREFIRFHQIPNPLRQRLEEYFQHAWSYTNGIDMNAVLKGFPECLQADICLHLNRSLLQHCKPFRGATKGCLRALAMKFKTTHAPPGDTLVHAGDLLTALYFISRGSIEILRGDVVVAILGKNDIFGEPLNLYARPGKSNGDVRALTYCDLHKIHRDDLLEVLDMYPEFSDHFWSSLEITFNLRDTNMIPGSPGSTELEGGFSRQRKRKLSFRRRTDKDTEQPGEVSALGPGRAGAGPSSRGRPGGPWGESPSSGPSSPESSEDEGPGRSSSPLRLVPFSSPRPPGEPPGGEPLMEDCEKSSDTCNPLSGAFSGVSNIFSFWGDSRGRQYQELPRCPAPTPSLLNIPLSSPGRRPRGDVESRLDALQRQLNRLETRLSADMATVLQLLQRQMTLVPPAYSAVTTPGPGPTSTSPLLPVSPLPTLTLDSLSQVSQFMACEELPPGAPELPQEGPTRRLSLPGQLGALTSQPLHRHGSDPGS
Nuclear receptor subfamily 1 group I member 2 (Homo sapiens), sequence (O75469 whole entry, looked up): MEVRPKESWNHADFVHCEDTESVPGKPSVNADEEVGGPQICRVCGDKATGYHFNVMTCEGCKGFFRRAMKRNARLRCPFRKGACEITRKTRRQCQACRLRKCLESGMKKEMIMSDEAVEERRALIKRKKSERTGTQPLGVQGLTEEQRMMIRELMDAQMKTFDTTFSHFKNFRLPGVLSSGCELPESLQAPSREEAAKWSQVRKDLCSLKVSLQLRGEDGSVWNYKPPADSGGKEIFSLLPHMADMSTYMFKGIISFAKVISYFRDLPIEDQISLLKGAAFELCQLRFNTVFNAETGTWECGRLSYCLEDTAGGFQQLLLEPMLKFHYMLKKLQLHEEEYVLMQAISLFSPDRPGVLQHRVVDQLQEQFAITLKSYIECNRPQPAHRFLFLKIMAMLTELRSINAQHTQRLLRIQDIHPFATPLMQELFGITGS
Cytochrome P450 1A2 (Homo sapiens), sequence (P05177 whole entry, looked up): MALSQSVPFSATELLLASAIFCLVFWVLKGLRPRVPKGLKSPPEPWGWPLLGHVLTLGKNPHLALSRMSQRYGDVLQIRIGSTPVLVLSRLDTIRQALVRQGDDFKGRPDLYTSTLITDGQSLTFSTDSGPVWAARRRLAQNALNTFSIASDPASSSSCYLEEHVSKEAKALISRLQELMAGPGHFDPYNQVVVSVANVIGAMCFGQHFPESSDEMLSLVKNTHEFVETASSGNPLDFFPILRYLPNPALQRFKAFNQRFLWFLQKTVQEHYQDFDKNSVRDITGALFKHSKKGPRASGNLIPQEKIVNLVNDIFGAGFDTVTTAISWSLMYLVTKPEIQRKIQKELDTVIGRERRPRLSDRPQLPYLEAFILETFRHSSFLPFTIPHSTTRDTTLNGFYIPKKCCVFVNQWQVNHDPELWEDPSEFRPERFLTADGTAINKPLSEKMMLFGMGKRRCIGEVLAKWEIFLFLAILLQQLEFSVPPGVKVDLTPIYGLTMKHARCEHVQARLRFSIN
Acetylcholinesterase (Homo sapiens), sequence (P22303 whole entry, looked up): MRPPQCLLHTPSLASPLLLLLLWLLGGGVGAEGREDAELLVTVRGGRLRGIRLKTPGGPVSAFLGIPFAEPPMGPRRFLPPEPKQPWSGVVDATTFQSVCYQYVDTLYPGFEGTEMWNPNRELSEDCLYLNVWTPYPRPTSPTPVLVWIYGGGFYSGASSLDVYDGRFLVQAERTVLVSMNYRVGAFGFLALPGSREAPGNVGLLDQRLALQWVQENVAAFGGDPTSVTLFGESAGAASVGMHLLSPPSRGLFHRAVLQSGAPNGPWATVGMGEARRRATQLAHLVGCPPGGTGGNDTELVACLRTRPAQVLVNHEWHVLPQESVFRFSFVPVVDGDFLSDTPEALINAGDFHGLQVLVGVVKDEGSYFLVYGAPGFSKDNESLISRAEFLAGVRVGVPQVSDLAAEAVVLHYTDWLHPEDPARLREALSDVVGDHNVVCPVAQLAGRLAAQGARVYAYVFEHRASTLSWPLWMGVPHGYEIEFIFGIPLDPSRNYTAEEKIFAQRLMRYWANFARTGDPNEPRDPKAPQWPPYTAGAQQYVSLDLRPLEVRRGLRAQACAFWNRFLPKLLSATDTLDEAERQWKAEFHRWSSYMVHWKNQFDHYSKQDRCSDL
Cytochrome P450 2D6 (Homo sapiens), sequence (P10635 whole entry, looked up): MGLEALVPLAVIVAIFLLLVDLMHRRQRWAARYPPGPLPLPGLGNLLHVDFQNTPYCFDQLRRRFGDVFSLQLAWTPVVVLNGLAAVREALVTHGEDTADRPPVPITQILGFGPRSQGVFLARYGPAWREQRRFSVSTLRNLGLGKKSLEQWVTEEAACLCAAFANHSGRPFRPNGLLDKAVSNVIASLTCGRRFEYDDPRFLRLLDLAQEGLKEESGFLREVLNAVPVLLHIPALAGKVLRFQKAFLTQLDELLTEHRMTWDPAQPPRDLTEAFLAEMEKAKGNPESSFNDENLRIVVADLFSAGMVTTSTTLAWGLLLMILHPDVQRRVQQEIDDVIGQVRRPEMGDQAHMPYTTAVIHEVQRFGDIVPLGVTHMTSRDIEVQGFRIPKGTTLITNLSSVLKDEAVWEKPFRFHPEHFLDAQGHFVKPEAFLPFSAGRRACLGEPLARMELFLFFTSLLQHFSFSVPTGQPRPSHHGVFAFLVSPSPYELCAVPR
Cytochrome P450 3A4 (Homo sapiens), sequence (P08684 whole entry, looked up): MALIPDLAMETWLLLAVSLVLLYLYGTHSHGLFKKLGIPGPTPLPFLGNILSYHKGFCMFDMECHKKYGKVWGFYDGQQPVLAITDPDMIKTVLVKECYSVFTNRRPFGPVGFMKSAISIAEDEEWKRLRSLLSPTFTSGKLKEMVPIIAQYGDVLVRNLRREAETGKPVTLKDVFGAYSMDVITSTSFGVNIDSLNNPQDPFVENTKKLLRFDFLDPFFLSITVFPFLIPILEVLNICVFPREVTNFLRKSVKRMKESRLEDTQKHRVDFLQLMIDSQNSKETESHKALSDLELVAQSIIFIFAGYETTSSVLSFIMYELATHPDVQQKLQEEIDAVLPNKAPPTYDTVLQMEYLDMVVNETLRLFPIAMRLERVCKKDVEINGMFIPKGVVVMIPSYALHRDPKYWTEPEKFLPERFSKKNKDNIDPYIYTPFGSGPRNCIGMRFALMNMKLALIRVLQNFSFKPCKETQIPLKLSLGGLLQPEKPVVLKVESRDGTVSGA
Cytochrome P450 2C9 (Homo sapiens), sequence (P11712 whole entry, looked up): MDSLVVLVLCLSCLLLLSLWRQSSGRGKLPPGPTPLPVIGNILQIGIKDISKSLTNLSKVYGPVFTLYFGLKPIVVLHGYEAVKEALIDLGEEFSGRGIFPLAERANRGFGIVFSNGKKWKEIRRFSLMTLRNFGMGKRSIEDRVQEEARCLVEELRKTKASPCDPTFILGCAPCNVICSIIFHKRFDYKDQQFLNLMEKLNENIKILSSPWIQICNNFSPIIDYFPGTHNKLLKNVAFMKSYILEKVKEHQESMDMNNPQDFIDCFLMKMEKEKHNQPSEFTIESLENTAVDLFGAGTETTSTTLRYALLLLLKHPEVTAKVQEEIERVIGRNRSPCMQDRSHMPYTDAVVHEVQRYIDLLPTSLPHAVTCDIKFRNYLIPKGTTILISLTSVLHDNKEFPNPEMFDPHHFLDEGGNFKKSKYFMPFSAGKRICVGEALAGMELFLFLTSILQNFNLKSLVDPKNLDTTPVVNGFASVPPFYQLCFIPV

Take `CC1=C(C(=O)Nc2ccccc2)SCCO1`: the Potency result in experiment [1], in experiment [2], in experiment [3], in experiment [4], in experiment [6] and in [7] was “inactive” each time. The Potency entry in experiment [8], in experiment [9], in experiment [13] and in experiment [14] was “inactive” throughout. Besides, the Potency in experiment [5] was 34.9 µM (active) and 30.6 µM (active); in experiment [10], 36.2 µM (active) and 22.4 µM (active); in experiment [11] it was 11.2 µM (active); in experiment [12] it was 12.8 µM (active) and 12.6 µM (active).

As for `CCCCCCCCCC(CC)c1ccc(S(=O)(=O)O)cc1` (stereo not drawn), the Potency entry in experiment [1], in experiment [2], in [3], in experiment [4], in experiment [16] and in [6] was “inactive” throughout. Besides, the Potency result in experiment [8], in experiment [9], in [13] and in experiment [14] was “inactive” each time. Further, the max activation in experiment [15] was -0.486% (inactive). Further, the outcome in [17] was inactive. The Potency was 57 µM (active) and 79.6 µM (active) and 47.4 µM (active) in experiment [7]; “inactive and 50.2 µM (active)” in experiment [18]; 40.1 µM (active) and inactive and 35.6 µM (active) in [10]; 63.2 µM (active) and inactive and 63.3 µM (active) in experiment [12].

On to `CCOC(=O)c1ccccc1N`, for which the Potency entry in [1], in experiment [2], in [3], in experiment [4], in experiment [5] and in [6] was “inactive” in each case. The Potency result in experiment [7], in [8], in experiment [9], in experiment [18], in experiment [10] and in experiment [11] was “inactive” throughout. In [13], the Potency entry is “inactive”. Also, the Potency in experiment [12] is 28.1 µM (active) and 31.7 µM (active).

As for `N#CCCCCC#N`, the Potency entry in [1], in [2], in experiment [3], in experiment [4], in [5] and in [6] was “inactive” in each case. Also, the Potency entry in [7], in experiment [8], in experiment [9], in experiment [18], in [11] and in [13] was “inactive” in each case. In [14], the Potency result is “inactive”. The Potency in [10] was 72.5 µM (active) and inactive.

Consider `O=C1Nc2ccc(Cl)cc2C(c2ccccc2)=NC1O` (stereo not drawn), for which the Potency result in experiment [1], in [2], in [3], in experiment [4], in experiment [6] and in experiment [7] was “inactive” throughout. Besides, the Potency entry in experiment [8] is “inactive”. In addition, the Potency in experiment [5] is 38.9 µM (active) and 46.1 µM (active). Further, the max activation in experiment [15] is 0.163% (inactive). Besides, the call in experiment [17] was inactive.

As to `CN(C)c1nc(=O)n(C2CCCCC2)c(=O)n1C`, the Potency entry in experiment [1], in experiment [2], in [3], in experiment [4], in experiment [6] and in experiment [7] was “inactive” throughout. The Potency result in experiment [8], in experiment [9], in [18], in experiment [10], in [11] and in experiment [12] was “inactive” each time. Further, the Potency entry in experiment [13] and in experiment [14] was “inactive” in each case. Also, the Potency in experiment [5] was 65 µM (active) and inactive.
